Measured values as given in PubChem BioAssay.
Measured potencies and affinities stand elsewhere. Calls of active or inactive are those of the source. Cut-off not given; nearly all actives show IC50 up to about 0.98 µM.

target: Calcium-dependent protein kinase 1 (Plasmodium falciparum (isolate 3D7)) (UniProt P62344); experiment: PfCDPK1 kinase inhibitors, biochemical, TCAMS library (AID 1159585); settings: recombinant PfCDPK1, Kinase-Glo ATP depletion luminescence;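 further: inhibitors leave more ATP so luminescence rises with inhibition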
Sequence (P62344 whole entry, looked up): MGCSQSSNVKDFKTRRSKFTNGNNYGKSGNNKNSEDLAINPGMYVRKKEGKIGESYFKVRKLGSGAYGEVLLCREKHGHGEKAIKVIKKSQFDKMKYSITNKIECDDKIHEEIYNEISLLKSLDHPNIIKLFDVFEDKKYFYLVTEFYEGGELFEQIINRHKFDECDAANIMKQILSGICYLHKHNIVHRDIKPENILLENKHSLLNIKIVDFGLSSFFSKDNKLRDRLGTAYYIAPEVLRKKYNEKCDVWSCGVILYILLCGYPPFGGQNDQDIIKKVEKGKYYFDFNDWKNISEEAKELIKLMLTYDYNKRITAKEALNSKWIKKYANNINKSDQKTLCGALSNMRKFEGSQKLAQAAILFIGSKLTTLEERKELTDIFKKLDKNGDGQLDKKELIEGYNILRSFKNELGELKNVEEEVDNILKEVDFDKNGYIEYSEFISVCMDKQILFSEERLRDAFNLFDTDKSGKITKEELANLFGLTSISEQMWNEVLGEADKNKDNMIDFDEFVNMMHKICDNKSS

Row | SMILES | outcome
1 | O=C(/C=C/c1ccc(Cl)c(Cl)c1)NCCCCCN1CCCC(C(=O)Nc2cccc(Cl)c2)C1 (stereo not drawn) | inactive
2 | N#Cc1cccc(-c2cccc(C(=O)NC3CCC(CCN4CCc5ccc(C#N)cc5CC4)CC3)c2)c1 (stereo not drawn) | inactive
3 | COc1cccc2c(NCc3ccccc3)nc(NCCCN3CCCCC3C)nc12 (stereo not drawn) | inactive
4 | COc1cc(C=CC(=O)N2CCC(CCN3CCC(c4c[nH]c5ccccc45)CC3)CC2)cc(OC)c1 | inactive
5 | Cc1cc(Cl)ccc1OC(C)C(=O)N1CCc2ccccc21 (stereo not drawn) | inactive
6 | Cc1nc(-c2cccc(Nc3nccc(NCC(O)c4ccccc4)n3)c2)cs1 (stereo not drawn) | inactive
7 | CC(C)(C)c1ccc(S(=O)(=O)Nc2ccccc2Cn2nc(N3CCNCC3)ccc2=O)cc1 | inactive
8 | CCn1ccc2c(N3CCCS3(=O)=O)cc(C(=O)N[C@@H](Cc3ccccc3)[C@H](O)CNC(C)(C)CCCC(C)C)cc21 | inactive
9 | O=C(CC(=O)C(F)(F)F)c1ccccc1[N+](=O)[O-] | inactive
10 | CCOc1ccc(Br)cc1/C=C/C(=O)Nc1ccc2c(c1)CN(C)CCC2 | inactive
11 | COc1ccc2nccc(NN=Cc3ccccc3)c2c1 | inactive
12 | CN(C(=O)/C=C/c1cc(C(F)(F)F)ccc1F)C1CCN(CCCCCNC(=O)/C=C/c2ccc(Cl)c(Cl)c2)CC1 | inactive
13 | Nc1cnc(C#Cc2cc3ncnc(N(CCN4CCOCC4)c4ccc(OCc5cccc(F)c5)c(Cl)c4)c3s2)cn1 | inactive
14 | Cc1nnsc1C(=O)Nc1ccc(-c2cccc(-c3nc4c(C)cccc4[nH]3)c2)cc1 | inactive
15 | O=[N+]([O-])c1ccc(C(O)CNCCc2ccccc2)cc1OCc1ccccc1 (stereo not drawn) | inactive
16 | COc1cc2ccccc2c(OC)c1CCNCCCCNCCc1c(OC)cc2ccccc2c1OC | inactive
17 | COc1ccc(Cl)cc1N1CCN(CCCNC(=O)c2ccc(-c3nc4cc(Cl)c(F)cc4[nH]3)c(F)c2)CC1 | inactive
18 | c1ccc2c(c1)CN(Cc1cc3ccccc3[nH]1)CC1(CCN(Cc3c[nH]c4cnccc34)CC1)O2 | inactive
19 | Oc1ccc(CCNc2nc(NCCCOc3cccc(CN4CCCCC4)c3Cl)nc(N3CCNCC3)n2)cc1 | inactive
20 | O=C(CC1CCCC1)Nc1ccc2c(c1)CCC2 | inactive
21 | CCN1CCN(C(=O)NC(C(=O)N(C)Cc2ccc(-c3ccc(C(F)(F)F)cc3)cc2)c2cccs2)C(=O)C1=O (stereo not drawn) | inactive
22 | Oc1c(CN2CCC(Cc3ccccc3)CC2)cc(Cl)c2cccnc12 | inactive
23 | C=C[C@]1(C)C[C@@H](OC(=O)NC(=O)CCCS(=O)(=O)c2nnc(C)s2)[C@]2(C)[C@H](C)CC[C@]3(CCC(=O)[C@H]32)[C@@H](C)[C@@H]1O | inactive
24 | COc1c(C2CCN(CCCCNC(=O)c3ccc(-c4ccc(C(=O)C(F)(F)F)cc4)cc3)CC2)ccc2c1CCCC2 | inactive
25 | O=C(NC1CCCc2ccccc21)C1CCCN(C(=O)c2ccc(O)c(-c3ccc(Cl)c(Cl)c3)c2)C1 (stereo not drawn) | inactive
26 | CC(=O)Nc1ncc(C(=O)Nc2cccc(-c3cccc(-c4nc5ccccc5[nH]4)c3)c2)s1 | inactive
27 | CCN(CC)C(=O)C1CCCN(C(=O)Nc2cc(C(F)(F)F)cc(C(F)(F)F)c2)C1 (stereo not drawn) | inactive
28 | CCC(C)NS(=O)(=O)c1ccc2nc(Nc3ccc(C)cc3)n([C@H](C)C(C)(C)C)c2c1 (stereo partly drawn) | inactive
